Results from the supplement of paper PMC4166925.
± gives the standard deviation of the averaged measurements. Over roughly 33,000 sequences, “E-score (dimensionless, -0.5 to 0.5)” has its median near -0.046; the highest 2% begin near 0.36. The list comes from a sample in which the highest values are over-represented; it also holds similar and randomly drawn sequences.

Test system: T1, SpTbr T-box DNA-binding domain (GST fusion)
T1 sequence: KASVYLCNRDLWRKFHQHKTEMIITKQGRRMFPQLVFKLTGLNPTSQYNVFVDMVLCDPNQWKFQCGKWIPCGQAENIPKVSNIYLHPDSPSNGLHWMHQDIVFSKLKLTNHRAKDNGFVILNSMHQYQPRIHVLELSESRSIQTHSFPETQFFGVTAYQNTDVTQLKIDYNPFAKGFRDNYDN
Experiment: PBM E-score of 8-mer (E-score (dimensionless, -0.5 to 0.5)); Tbr is Tbrain of the sea star Patiria miniata (Pm) or the sea urchin Strongylocentrotus purpuratus (Sp); higher = stronger binding preference
Conditions: the construct has about 5 more residues each side
Description: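 Universal protein-binding microarray (Agilent AMADID 016060, 60-bp probes with a 35-bp variable region) incubated with 200 nM GST-fused Strongylocentrotus purpuratus Tbr T-box DNA-binding domain (residues 362-554) in PBS pH 7.5. Scored for every ungapped 8-mer (given with its reverse complement) as E-score (range -0.5 to 0.5; >0.45 counts as bound) and Z-score of median probe intensity. Two replicate arrays (datasets 1 and 2).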
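Also: protein at 200 nM in PBS on universal double-stranded arrays.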

Sequence | PBM E-score of 8-mer
AAGGGTGG | 0.146 ± 0.028
GGTAGACA | -0.025 ± 0.028
CACAACAC | 0.3898 ± 0.0017
AGACACCA | 0.251 ± 0.032
AACGAGCG | 0.0213 ± 0.0072
AGGTTGAT | -0.0456 ± 0.014
GTCTAGAA | -0.242 ± 0.049
CGTGTGTC | 0.172 ± 0.058
TGTCAAAA | 0.289 ± 0.021
ATCTCACA | 0.372 ± 0.0029
ATACCTCC | -0.0183 ± 0.066
GAATCTTA | -0.197 ± 0.05
ACGTGCGA | 0.4353 ± 0.0022
CCTAACAA | 0.161 ± 0.035
CCTGACAC | 0.427 ± 0.01
CAGTGTGA | 0.393 ± 0.0076
CCTGACAA | 0.153 ± 0.0094
AGAAGACT | -0.285 ± 0.046
ACCGTCAT | 0.0989 ± 0.0085
GGTCGCGA | 0.335 ± 0.017
CGTGCGGA | 0.147 ± 0.028
CATTAACA | 0.329 ± 0.029
GATCACAC | 0.479 ± 0.01
GCACCTAC | 0.352 ± 0.025
ATTAGCAC | 0.368 ± 0.038

Sequence | PBM E-score of 8-mer
GTTGTTGA | 0.239 ± 0.044
GACTTATA | 0.0117 ± 0.031
GCGTCAAA | 0.31 ± 0.029
CTTCTGCA | 0.00227 ± 0.035
CCCAACGG | -0.055 ± 0.1
CGTCGACA | 0.251 ± 0.031
GCACTTAC | 0.208 ± 0.017
ATGTGAGA | 0.414 ± 0.018
CAACACGG | 0.0142 ± 0.003
CACCTGTA | 0.331 ± 0.036
ACACTCTA | 0.325 ± 0.017
ACTGCGAG | 0.17 ± 0.033
GATCCTCA | 0.11 ± 0.055
AGGCGCGA | 0.471 ± 0.0037
AGTTGACA | 0.4138 ± 0.001
ACTCTCTC | 0.0136 ± 0.068
ATGGTGCG | 0.206 ± 0.037
CCTCACAG | 0.149 ± 0.032
AAATTCTG | -0.136 ± 0.06
CAGCGCAA | -0.0911 ± 0.0026
GGGTGATA | 0.253 ± 0.0088
AGGAGGTG | 0.391 ± 0.03
GTGTGGAA | 0.3848 ± 0.0012
AACGGGAT | -0.0959 ± 0.041
ACACGTGT | 0.395 ± 0.0082

Sequence | PBM E-score of 8-mer
AAGCTTAC | -0.128 ± 0.056
AATGCTGT | -0.0262 ± 0.063
ATTTCACG | 0.293 ± 0.04
CACCTTAG | 0.401 ± 0.04
TGTGTTAA | 0.407 ± 0.011
AATACTGG | -0.329 ± 0.041
CGCCGGCG | 0.1618 ± 0.00064
CTCCAAGA | -0.0401 ± 0.032
GGTCGCAC | 0.365 ± 0.046
CGTGTCGA | 0.264 ± 0.013
ACAATGCG | 0.222 ± 0.025
GCAAGAGC | -0.0244 ± 0.092
CTCGACAC | 0.3634 ± 0.0018
CACCACCA | 0.145 ± 0.0054
ACCCCCCT | -0.162 ± 0.03
TAGGCGAA | 0.0827 ± 0.01
CGAACACC | 0.321 ± 0.011
ATGTGCGA | 0.47362 ± 0.00026
AACCTTAG | -0.144 ± 0.086
ACTCTCCG | -0.0225 ± 0.053
ACAATCAG | -0.0516 ± 0.0027
GCACCTTA | 0.404 ± 0.026
CATTCACA | 0.427 ± 0.014
GCATGGGC | -0.0364 ± 0.0065
AACCTTGC | 0.00568 ± 0.0057

Sequence | PBM E-score of 8-mer
CACACGGC | 0.151 ± 0.069
AAGCGTGG | 0.179 ± 0.047
GACACACC | 0.321 ± 0.016
GCAGCCAC | 0.126 ± 0.026
CACGTGTC | 0.391 ± 0.014
CTAACACC | 0.464 ± 0.005
ACACGCCA | 0.205 ± 0.0044
GTGTCAAC | 0.4761 ± 0.0027
GATAACAC | 0.414 ± 0.022
ATAGGGAG | -0.00632 ± 0.036
AGAGGAGC | -0.0105 ± 0.083
ACCCCCTG | 0.0826 ± 0.062
ATGTCAAC | 0.267 ± 0.024
CGTGAACA | 0.3774 ± 0.003
CACACCTA | 0.4806 ± 0.0011
TGTGAGAA | 0.4336 ± 0.0026
CGAACGAG | 0.0552 ± 0.067
AGGCTGGG | -0.179 ± 0.012
GAGCGCTA | 0.205 ± 0.021
AACGTGTC | 0.372 ± 0.0067
AAGGGAGA | -0.13 ± 0.033
CCACTTTC | 0.0779 ± 0.016
GACCACCC | -0.0294 ± 0.0021
ACGGCTCA | -0.0392 ± 0.022
CGTTAGCA | 0.37 ± 0.0046

Sequence | PBM E-score of 8-mer
GCCGACCC | -0.201 ± 0.12
GCTAACCC | 0.04 ± 0.097
GGTGTGGA | 0.456 ± 0.014
GGCAAAAA | 0.0671 ± 0.028
CTGTGATA | 0.23 ± 0.055
CAGAATGC | 0.0116 ± 0.023
GCCGGTCC | -0.235 ± 0.075
CTGCGATC | 0.106 ± 0.1
CAACCTGC | 0.149 ± 0.015
GACCTTGA | -0.145 ± 0.019
GATACCCC | -0.273 ± 0.041
GCTGACAA | 0.227 ± 0.031
AGACCATG | -0.0594 ± 0.025
GAGACCTC | -0.305 ± 0.013
GATGCGCA | 0.014 ± 0.028
ATAGGCTC | -0.167 ± 0.02
ATGTGGAA | 0.0153 ± 0.034
TGGTGCAA | 0.214 ± 0.0077
AATCTCAC | 0.366 ± 0.016
ATGGGCAG | -0.0503 ± 0.058
AACCCGTT | -0.0209 ± 0.077
AACCTAGG | -0.0376 ± 0.091
CTGCCAAA | 0.0249 ± 0.15
AAACTGAG | -0.1 ± 0.018
ATGTCGCA | 0.231 ± 0.039

Sequence | PBM E-score of 8-mer
ATCACCCC | 0.232 ± 0.013
ACAGAACA | -0.0577 ± 0.043
AATAGCAT | -0.0159 ± 0.004
CTTCACTA | 0.0992 ± 0.0044
AACACCCA | 0.293 ± 0.035
CTTCTCAC | 0.401 ± 0.011
CGTGTCAA | 0.4367 ± 0.0011
AACACATT | 0.383 ± 0.024
AGACCTGA | -0.094 ± 0.0078
ACCAGTAG | -0.2 ± 0.063
GACTCACA | 0.313 ± 0.038
GTGCCAAC | 0.4114 ± 0.0035
GCTGAGAA | 0.26 ± 0.048
AGCCCCCT | -0.356 ± 0.013
GGGTTAAA | -0.213 ± 0.063
CTGTTGTA | 0.0999 ± 0.01
CAGTGACG | 0.0986 ± 0.12
AGTCTTGG | -0.101 ± 0.011
AGAAGTAT | -0.0503 ± 0.0051
TAGATCCA | -0.288 ± 0.061
GGTGCCTA | 0.0923 ± 0.1
ATGACACG | 0.315 ± 0.035
AGGTAGCG | 0.143 ± 0.04
AGGAAAAT | -0.182 ± 0.018
GACCTCAC | 0.137 ± 0.049

Sequence | PBM E-score of 8-mer
CCGTGTCA | 0.176 ± 0.013
CATTCACG | 0.238 ± 0.024
ACTGTTAA | 0.261 ± 0.036
GTCTCACA | 0.382 ± 0.0069
AACACTGA | 0.0941 ± 0.085
GTGTTGGA | 0.367 ± 0.0068
CGGGTGAA | -0.3489 ± 0.0032
CTGTGTGC | 0.000685 ± 0.012
ATATTAAT | -0.209 ± 0.078
ACCTATTC | 0.0131 ± 0.033
AACCTTCC | -0.169 ± 0.048
CAAAGGTA | -0.0771 ± 0.04
ATTTGTGA | 0.181 ± 0.085
ATCACGCA | 0.19 ± 0.026
CTGAGAAA | -0.0469 ± 0.13
GCTGTCAA | 0.318 ± 0.049
AAAGTGCG | 0.337 ± 0.006
AGGTGGCG | 0.401 ± 0.011
GTTCCTCA | -0.0698 ± 0.064
ACTCACGG | 0.061 ± 0.057
CGCGAGCA | 0.275 ± 0.036
GAGTTACC | 0.144 ± 0.011
